Experimental data as given in ChEMBL document CHEMBL1961873, “Compounds: GSK PKIS; Assays: Nanosyn kinase panel” (2012).

Experiments:
[1] = target: Tyrosine-protein kinase SYK (Homo sapiens) (UniProt P43405); conditions: at 1 µM
[2] = target: T1, Tyrosine-protein kinase Tec (Homo sapiens) (UniProt P42680); conditions: at 0.1 µM
T1 sequence (whole entry): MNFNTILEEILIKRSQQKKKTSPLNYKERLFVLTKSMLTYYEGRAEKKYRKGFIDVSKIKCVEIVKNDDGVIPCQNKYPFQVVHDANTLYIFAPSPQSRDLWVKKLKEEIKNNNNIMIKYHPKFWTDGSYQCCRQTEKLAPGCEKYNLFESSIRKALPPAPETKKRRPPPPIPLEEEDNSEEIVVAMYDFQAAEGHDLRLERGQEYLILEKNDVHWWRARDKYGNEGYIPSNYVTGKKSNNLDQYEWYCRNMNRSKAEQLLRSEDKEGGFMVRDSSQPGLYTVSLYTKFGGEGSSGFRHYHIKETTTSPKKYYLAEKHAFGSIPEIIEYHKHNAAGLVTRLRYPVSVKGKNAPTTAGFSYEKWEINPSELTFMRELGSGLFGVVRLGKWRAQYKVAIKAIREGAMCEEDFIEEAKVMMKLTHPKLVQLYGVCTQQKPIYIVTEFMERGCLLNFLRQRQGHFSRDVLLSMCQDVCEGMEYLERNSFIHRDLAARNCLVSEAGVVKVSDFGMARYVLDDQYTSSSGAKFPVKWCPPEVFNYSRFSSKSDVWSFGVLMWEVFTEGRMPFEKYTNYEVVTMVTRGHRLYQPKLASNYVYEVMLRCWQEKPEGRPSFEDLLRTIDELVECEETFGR

[3] = target: T1, Tyrosine-protein kinase Tec (Homo sapiens); conditions: at 1 µM
[4] = target: Angiopoietin-1 receptor (Homo sapiens) (UniProt Q02763); conditions: at 0.1 µM
[5] = target: Angiopoietin-1 receptor (Homo sapiens) (UniProt Q02763); conditions: at 1 µM
[6] = target: T2, Non-receptor tyrosine-protein kinase TNK1 (Homo sapiens) (UniProt Q13470); conditions: at 0.1 µM
T2 sequence (whole entry): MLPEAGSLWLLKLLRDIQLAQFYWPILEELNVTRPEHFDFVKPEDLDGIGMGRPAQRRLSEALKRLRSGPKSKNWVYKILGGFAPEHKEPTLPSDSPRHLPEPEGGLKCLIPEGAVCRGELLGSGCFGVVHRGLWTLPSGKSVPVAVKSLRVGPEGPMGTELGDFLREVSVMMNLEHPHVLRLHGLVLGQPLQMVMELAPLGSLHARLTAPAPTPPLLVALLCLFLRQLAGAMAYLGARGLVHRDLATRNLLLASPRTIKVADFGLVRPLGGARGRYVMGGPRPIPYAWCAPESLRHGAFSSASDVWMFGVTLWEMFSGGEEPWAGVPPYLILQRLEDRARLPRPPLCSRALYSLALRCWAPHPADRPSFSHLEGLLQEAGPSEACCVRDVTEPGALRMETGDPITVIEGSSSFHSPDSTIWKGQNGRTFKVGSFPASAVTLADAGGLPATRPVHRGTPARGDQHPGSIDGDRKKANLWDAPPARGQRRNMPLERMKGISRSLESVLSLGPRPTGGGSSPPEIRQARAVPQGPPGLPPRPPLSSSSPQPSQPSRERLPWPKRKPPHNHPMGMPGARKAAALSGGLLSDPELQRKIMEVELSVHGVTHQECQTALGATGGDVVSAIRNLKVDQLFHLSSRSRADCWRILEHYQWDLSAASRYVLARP

[7] = target: T2, Non-receptor tyrosine-protein kinase TNK1 (Homo sapiens); conditions: at 1 µM
[8] = target: Activated CDC42 kinase 1 (Homo sapiens) (UniProt Q07912); conditions: at 0.1 µM
[9] = target: Activated CDC42 kinase 1 (Homo sapiens) (UniProt Q07912); conditions: at 1 µM
[10] = target: High affinity nerve growth factor receptor (Homo sapiens) (UniProt P04629); conditions: at 0.1 µM
[11] = target: High affinity nerve growth factor receptor (Homo sapiens) (UniProt P04629); conditions: at 1 µM
[12] = target: BDNF/NT-3 growth factors receptor (Homo sapiens) (UniProt Q16620); conditions: at 0.1 µM
[13] = target: BDNF/NT-3 growth factors receptor (Homo sapiens) (UniProt Q16620); conditions: at 1 µM
[14] = target: NT-3 growth factor receptor (Homo sapiens) (UniProt Q16288); conditions: at 0.1 µM
[15] = target: NT-3 growth factor receptor (Homo sapiens) (UniProt Q16288); conditions: at 1 µM
[16] = target: T3, Tyrosine-protein kinase TXK (Homo sapiens) (UniProt P42681); conditions: at 0.1 µM
T3 sequence (whole entry): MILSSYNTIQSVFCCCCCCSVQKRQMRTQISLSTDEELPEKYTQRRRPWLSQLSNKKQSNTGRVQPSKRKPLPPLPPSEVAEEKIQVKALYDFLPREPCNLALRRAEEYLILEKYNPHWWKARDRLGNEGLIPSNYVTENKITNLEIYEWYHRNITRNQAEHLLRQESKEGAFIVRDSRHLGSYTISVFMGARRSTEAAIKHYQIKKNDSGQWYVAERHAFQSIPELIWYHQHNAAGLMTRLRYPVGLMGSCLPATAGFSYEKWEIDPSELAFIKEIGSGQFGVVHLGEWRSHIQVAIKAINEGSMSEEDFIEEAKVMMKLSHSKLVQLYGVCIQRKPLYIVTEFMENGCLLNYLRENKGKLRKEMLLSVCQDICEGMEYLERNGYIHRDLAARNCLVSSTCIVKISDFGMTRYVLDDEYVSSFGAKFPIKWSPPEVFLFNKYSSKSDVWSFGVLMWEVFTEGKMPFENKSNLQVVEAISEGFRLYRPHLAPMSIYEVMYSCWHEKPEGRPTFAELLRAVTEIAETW

[17] = target: T3, Tyrosine-protein kinase TXK (Homo sapiens); conditions: at 1 µM
[18] = target: Non-receptor tyrosine-protein kinase TYK2 (Homo sapiens) (UniProt P29597); conditions: at 0.1 µM;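 note: each value is a mean of the inhibition readings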
[19] = target: T4, Dual specificity protein kinase TTK (Homo sapiens) (UniProt P33981); conditions: at 1 µM;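 note: reported figures are mean TTK inhibition at 1 µM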
T4 sequence (whole entry): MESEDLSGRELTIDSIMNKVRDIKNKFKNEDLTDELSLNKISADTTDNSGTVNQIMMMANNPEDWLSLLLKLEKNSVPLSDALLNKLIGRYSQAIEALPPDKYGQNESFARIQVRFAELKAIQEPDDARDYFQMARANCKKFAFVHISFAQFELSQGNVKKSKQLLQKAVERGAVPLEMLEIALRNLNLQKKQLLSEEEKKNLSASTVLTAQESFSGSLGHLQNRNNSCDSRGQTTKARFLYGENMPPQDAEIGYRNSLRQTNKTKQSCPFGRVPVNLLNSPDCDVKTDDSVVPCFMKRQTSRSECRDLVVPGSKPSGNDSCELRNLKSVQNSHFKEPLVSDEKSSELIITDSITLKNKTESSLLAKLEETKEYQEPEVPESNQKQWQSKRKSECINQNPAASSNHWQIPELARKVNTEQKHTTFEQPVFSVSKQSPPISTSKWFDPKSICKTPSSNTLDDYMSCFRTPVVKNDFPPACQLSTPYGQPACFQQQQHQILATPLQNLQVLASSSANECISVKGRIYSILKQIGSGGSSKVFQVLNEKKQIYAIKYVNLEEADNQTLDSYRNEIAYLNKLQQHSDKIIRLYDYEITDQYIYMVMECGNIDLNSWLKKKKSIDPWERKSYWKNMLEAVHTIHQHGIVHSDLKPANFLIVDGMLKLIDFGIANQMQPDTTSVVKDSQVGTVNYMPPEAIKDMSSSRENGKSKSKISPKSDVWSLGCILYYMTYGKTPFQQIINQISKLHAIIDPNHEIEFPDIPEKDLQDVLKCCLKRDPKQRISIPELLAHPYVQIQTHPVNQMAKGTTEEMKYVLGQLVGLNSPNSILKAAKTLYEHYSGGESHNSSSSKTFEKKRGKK

[20] = target: T5, Aurora kinase A (Homo sapiens) (UniProt O14965); conditions: at 0.1 µM;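 note: each reported value is a mean percent inhibition of Aurora-A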
T5 sequence (whole entry): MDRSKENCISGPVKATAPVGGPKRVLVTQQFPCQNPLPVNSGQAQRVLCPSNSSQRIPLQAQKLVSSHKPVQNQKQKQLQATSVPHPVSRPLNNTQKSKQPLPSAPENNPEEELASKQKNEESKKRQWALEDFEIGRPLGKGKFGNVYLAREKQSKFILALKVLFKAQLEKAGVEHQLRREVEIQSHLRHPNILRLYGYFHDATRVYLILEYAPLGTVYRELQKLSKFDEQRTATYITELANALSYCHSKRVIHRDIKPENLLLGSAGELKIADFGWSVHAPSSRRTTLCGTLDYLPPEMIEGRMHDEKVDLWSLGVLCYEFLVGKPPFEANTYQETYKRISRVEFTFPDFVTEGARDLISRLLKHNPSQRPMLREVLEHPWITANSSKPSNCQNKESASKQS

Sequence of NT-3 growth factor receptor (Homo sapiens) (Q16288 32-839 limits assumed): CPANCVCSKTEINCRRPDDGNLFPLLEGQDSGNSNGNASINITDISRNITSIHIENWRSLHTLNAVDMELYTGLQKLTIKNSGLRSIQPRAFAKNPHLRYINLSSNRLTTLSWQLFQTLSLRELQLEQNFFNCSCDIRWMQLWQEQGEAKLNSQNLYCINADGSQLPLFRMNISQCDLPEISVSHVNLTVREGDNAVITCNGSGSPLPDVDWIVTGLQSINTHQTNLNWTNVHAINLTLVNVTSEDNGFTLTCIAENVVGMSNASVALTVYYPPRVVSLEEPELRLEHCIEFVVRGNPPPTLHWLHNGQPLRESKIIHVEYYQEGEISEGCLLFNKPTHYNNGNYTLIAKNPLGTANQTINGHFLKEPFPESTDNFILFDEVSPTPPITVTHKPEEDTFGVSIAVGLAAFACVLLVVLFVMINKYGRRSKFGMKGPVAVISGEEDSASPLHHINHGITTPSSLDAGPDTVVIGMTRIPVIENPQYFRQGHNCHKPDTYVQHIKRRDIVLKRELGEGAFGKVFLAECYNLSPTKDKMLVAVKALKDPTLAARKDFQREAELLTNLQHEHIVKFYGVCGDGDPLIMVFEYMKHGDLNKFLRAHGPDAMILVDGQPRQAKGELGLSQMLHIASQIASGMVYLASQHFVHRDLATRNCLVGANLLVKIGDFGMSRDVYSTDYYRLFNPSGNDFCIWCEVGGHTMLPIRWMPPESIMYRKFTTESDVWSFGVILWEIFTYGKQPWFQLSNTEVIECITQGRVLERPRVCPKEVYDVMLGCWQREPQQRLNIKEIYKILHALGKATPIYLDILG
Sequence of Non-receptor tyrosine-protein kinase TYK2 (Homo sapiens) (P29597 whole entry): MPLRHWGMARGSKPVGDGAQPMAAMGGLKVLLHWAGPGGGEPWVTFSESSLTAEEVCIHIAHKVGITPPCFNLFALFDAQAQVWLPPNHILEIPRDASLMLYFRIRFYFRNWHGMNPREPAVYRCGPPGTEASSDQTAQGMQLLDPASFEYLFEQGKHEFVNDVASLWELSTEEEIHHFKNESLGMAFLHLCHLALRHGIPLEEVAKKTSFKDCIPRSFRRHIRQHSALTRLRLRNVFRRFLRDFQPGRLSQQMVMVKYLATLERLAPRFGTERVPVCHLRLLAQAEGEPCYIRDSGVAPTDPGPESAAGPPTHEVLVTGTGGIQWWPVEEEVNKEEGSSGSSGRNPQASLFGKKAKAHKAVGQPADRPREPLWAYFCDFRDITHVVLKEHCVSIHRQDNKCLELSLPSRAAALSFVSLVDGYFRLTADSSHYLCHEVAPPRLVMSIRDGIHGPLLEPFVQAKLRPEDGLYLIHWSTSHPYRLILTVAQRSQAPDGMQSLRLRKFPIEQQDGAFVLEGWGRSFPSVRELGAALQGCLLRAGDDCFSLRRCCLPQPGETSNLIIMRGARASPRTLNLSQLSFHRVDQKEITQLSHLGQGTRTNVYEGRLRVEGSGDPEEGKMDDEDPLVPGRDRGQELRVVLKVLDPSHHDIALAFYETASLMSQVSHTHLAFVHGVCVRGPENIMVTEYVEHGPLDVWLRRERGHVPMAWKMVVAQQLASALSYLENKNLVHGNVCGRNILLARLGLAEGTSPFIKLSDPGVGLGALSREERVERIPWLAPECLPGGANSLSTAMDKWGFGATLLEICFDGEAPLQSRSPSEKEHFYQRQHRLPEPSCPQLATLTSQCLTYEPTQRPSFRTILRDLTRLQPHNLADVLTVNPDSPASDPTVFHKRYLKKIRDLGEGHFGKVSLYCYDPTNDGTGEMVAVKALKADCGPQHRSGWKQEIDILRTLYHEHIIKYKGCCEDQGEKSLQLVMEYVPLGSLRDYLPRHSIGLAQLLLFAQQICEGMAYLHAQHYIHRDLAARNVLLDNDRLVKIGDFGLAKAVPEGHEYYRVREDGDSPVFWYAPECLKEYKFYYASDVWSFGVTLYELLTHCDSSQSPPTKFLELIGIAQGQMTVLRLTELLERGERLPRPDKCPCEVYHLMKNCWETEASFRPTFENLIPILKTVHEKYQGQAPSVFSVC
Sequence of High affinity nerve growth factor receptor (Homo sapiens) (P04629 33-796 limits assumed): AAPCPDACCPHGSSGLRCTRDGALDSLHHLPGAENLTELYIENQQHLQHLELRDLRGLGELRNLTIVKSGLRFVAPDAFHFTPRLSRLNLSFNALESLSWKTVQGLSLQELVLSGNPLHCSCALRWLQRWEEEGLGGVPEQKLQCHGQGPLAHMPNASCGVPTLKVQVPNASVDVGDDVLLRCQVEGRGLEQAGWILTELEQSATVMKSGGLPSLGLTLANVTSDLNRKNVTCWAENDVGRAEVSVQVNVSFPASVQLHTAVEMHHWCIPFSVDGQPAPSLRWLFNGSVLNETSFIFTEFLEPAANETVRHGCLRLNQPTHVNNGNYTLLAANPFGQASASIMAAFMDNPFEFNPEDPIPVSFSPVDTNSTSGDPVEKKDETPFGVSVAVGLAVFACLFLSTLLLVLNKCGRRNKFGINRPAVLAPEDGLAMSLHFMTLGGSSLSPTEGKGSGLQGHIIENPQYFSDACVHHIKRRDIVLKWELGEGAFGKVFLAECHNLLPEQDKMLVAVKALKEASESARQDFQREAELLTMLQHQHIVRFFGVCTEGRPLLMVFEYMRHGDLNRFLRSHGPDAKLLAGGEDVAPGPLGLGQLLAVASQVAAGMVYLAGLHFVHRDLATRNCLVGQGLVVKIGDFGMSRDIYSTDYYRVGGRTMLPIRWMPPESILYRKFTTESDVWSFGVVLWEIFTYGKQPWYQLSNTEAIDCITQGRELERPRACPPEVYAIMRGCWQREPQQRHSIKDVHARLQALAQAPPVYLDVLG
Sequence of Activated CDC42 kinase 1 (Homo sapiens) (Q07912 whole entry, looked up): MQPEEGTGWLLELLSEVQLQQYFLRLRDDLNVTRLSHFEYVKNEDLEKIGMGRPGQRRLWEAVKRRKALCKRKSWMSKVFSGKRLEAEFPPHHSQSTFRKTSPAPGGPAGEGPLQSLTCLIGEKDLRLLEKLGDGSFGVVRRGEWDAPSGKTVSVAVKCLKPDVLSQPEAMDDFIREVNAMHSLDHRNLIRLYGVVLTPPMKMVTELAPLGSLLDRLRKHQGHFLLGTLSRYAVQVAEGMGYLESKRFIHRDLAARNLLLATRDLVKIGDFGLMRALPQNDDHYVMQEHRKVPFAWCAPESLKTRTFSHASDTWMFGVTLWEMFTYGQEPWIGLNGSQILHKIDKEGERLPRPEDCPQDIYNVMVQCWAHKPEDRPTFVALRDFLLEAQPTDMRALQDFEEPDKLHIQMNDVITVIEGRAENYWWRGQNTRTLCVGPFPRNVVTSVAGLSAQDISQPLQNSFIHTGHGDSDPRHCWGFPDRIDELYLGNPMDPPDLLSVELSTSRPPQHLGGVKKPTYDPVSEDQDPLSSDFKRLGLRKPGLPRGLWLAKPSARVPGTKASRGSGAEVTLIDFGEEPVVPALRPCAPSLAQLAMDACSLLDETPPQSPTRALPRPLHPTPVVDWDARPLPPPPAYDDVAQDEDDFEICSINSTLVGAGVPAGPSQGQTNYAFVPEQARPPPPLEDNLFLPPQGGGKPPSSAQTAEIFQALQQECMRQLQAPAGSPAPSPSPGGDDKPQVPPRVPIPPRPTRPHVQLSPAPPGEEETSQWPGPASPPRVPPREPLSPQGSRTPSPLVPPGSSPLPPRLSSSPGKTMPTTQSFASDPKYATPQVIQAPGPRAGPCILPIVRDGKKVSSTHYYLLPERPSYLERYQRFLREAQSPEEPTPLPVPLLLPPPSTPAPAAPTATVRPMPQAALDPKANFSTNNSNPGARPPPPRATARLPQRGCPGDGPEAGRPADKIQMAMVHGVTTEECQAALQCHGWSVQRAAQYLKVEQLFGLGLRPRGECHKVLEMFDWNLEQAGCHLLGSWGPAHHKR
Sequence of Angiopoietin-1 receptor (Homo sapiens) (Q02763 whole entry): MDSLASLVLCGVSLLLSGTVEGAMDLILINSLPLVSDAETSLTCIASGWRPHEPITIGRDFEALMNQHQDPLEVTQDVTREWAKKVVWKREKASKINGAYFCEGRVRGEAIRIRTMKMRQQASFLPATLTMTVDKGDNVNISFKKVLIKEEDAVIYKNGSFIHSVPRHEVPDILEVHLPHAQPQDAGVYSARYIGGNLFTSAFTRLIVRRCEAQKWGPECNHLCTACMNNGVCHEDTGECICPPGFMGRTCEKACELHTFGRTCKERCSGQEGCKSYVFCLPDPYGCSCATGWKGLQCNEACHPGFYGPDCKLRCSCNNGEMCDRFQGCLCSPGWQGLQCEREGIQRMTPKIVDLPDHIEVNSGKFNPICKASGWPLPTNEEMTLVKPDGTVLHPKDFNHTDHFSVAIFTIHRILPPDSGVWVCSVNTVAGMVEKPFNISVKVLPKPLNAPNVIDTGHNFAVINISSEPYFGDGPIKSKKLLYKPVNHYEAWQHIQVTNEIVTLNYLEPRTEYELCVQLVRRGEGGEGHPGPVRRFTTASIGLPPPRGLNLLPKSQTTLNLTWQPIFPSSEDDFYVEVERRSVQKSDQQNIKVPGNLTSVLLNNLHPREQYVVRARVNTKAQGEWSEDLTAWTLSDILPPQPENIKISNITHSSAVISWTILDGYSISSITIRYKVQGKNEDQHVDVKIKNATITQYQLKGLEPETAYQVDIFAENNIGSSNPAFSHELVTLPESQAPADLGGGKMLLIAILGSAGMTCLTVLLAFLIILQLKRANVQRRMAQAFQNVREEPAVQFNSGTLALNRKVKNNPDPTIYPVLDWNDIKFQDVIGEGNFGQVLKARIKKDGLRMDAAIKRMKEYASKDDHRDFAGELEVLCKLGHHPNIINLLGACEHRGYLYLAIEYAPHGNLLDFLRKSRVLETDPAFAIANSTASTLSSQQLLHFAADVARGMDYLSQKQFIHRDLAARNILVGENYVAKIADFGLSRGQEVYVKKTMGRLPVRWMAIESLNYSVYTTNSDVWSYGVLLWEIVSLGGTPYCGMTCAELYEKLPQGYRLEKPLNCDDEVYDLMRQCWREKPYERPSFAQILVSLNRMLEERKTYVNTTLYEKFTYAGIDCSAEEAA

Structure (SMILES) | inhibition [1] [%] | inhibition [2] [%] | inhibition [3] [%] | inhibition [4] [%] | inhibition [5] [%] | inhibition [6] [%] | inhibition [7] [%] | inhibition [8] [%] | inhibition [9] [%] | inhibition [10] [%] | inhibition [11] [%] | inhibition [12] [%] | inhibition [13] [%] | inhibition [14] [%] | inhibition [15] [%] | inhibition [16] [%] | inhibition [17] [%] | inhibition [18] [%] | inhibition [19] [%] | inhibition [20] [%]
Cc1nnc(-c2cccc(-c3ccc(C(=O)NCC4CC4)cc3)c2)o1 | -0.72 | 5.71 | 6.71 | 2.51 | 2.87 | 2.91 | 11.3 | 1.67 | 2.25 | 3.31 | 1.38 | 2.02 | 4.55 | 3.7 | 3.95 | 2.44 | 3.16 | -5.67 | 0.98 | 1.82
c1cnn2ncc(-c3ccnc(NCCCN4CCOCC4)n3)c2c1 | 0.5 | 2.64 | 3.12 | 2.79 | 3.09 | 1.04 | -1.51 | 0.23 | -0.49 | 2.69 | 1.75 | 3.17 | 1.35 | 3.48 | 2.63 | 1.71 | -0.63 | -5.16 | 8.22 | 2.65
CCS(=O)(=O)c1ccc(OC)c(Nc2ncc(-c3cccc(F)c3)o2)c1 | 1.66 | 9.86 | 37.2 | 4.21 | 14.1 | 27.4 | 76.5 | 2.97 | 13.2 | 6.84 | 42.8 | 10 | 47.2 | 12 | 48.1 | 17.2 | 56 | -0.94 | 8.85 | 7.01
O=C(Nc1n[nH]c2nnc(-c3cccnc3)cc12)C1CC1 | 0.88 | 0.17 | 3.48 | 1.38 | 1.88 | -1.13 | 0.09 | 0.32 | 1.68 | 0.12 | -0.64 | -0.74 | 0.57 | -0.44 | -0.22 | 0.3 | 2.21 | 1.8 | 2.14 | 0.85
O=C(O[C@H]1CN[C@H](C#Cc2cc3ncnc(Nc4ccc5c(ccn5Cc5cc(F)ccc5F)c4)c3s2)C1)N1CCOCC1 | 0.11 | 4.74 | 7.34 | 3.18 | 10.8 | 2.48 | 1.5 | 0.66 | 0.98 | 1.93 | 0.61 | 1.99 | 3.22 | 2.18 | 2.92 | 3.8 | 5.25 | -1.85 | 9.66 | 4.5
CNC(=O)c1ncccc1Nc1nc(Nc2cc3c(cc2OC)CCCN3C(=O)CN(C)C)nc2[nH]ccc12 | 1.95 | 5.55 | 7.76 | 1.81 | -0.04 | 50 | 73 | 2.4 | 10.8 | 5.07 | 6.12 | 3.17 | 5.34 | 2.2 | 5.36 | 3.73 | 1.5 | -3.3 | 35.2 | 2.64
